Bioassay records as filed in PubChem BioAssay.
Shown is part of a subset that was picked to be rich in hits.
miR122 inh: miR-122 sensor activation. Huh7 psiCHECK-miR122 Renilla luciferase sensor, 48 h. activation, % at 12.5 µM. 340,000 compounds, 0.14% hits;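 active means mean activation of 30% or more, with every replicate also reaching 30%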;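 further: 0% = median of neutral control wells and 100% = median of positive control wells; higher luciferase signal means stronger suppression of miR-122 activity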
* hit, by the source's call.

SMILES	miR122 inh
C[C@@H]1CN([C@@H](C)CO)S(=O)(=O)c2ccc(-c3ccc(F)cc3)cc2O[C@@H]1CN(C)C(=O)C1CCOCC1	11
C[C@@H]1CN([C@H](C)CO)S(=O)(=O)c2ccc(C#Cc3ccccc3)cc2O[C@H]1CN(C)S(=O)(=O)c1ccccc1F	-3
C[C@H]1CN([C@@H](C)CO)S(=O)(=O)c2ccc(-c3ccc(F)cc3)cc2O[C@@H]1CN(C)C(=O)C1CCOCC1	-19
C[C@@H]1CN([C@@H](C)CO)C(=O)c2cccc(NC(=O)C3CCCCC3)c2O[C@@H]1CN(C)Cc1ccc(C(=O)Nc2ccccc2N)cc1	-166
C[C@H]1CN([C@@H](C)CO)C(=O)c2cc(C3=CCCCC3)cnc2O[C@H]1CN(C)Cc1ccccc1C(=O)O	-1
COc1ccccc1-c1cnc2c(c1)C(=O)N([C@H](C)CO)C[C@H](C)[C@@H](CN(C)CC1CCCC1)O2	3
C[C@@H]1CN([C@@H](C)CO)S(=O)(=O)c2ccc(C3=CCCCC3)cc2O[C@@H]1CN(C)C(=O)Nc1ccc2c(c1)OCO2	46*
CCCN(C)C[C@@H]1Oc2cc(C#CCN(C)C)ccc2S(=O)(=O)N([C@H](C)CO)C[C@@H]1C	-5
CCC(=O)N1[C@H](CN(C)C(C)=O)[C@H](c2ccc(-c3cccnc3)cc2)[C@@H]1CO	43*
C[C@@H]1CN([C@H](C)CO)C(=O)c2cc(C#Cc3ccccn3)cnc2O[C@H]1CN(C)Cc1cccnc1	4
C[C@@H]1CN([C@H](C)CO)S(=O)(=O)c2ccc(C#C[C@@H](C)O)cc2O[C@@H]1CN(C)C(=O)c1ccncc1	8
C/C=C/c1cnc2c(c1)C(=O)N([C@@H](C)CO)C[C@@H](C)[C@H](CN(C)C(=O)Nc1cccc(OC)c1)O2	-15
C/C=C/c1cnc2c(c1)C(=O)N([C@H](C)CO)C[C@H](C)[C@@H](CN(C)S(=O)(=O)c1cccs1)O2	-1
Cc1ccc(S(=O)(=O)Nc2ccc(C(=O)NCc3ccccn3)cc2)cc1	-199
CCC(=O)N(C)C[C@@H]1Oc2cc(C#Cc3cccnc3)ccc2S(=O)(=O)N([C@@H](C)CO)C[C@H]1C	-8
C/C=C/c1cnc2c(c1)C(=O)N([C@@H](C)CO)C[C@@H](C)[C@@H](CN(C)S(=O)(=O)c1ccc(C)cc1)O2	-3
CNC[C@H]1Oc2cc(C#CC(C)C)ccc2S(=O)(=O)N([C@@H](C)CO)C[C@@H]1C	-7
C[C@H](O)C#Cc1ccc2c(c1)O[C@H](CN(C)CC1CCOCC1)[C@@H](C)CN([C@H](C)CO)S2(=O)=O	-17
CCCC#Cc1cnc2c(c1)C(=O)N([C@H](C)CO)C[C@H](C)[C@H](CN(C)Cc1ccccc1F)O2	-96
CO[C@H]1CN(C)C(=O)c2cc(NC(=O)Nc3ccccc3)ccc2OC[C@@H](C)NC[C@@H]1C	0
C[C@@H]1CN([C@@H](C)CO)S(=O)(=O)c2ccc(C#Cc3ccccc3F)cc2O[C@H]1CN(C)C(=O)Cc1ccccc1	-2
Cc1cc(NS(=O)(=O)c2ccc(NC(=O)C(CC(C)C)N3C(=O)c4ccccc4C3=O)cc2)nc(C)n1 (stereo not drawn)	35*
C[C@@H]1CN([C@H](C)CO)S(=O)(=O)c2ccc(C3=CCCCC3)cc2O[C@H]1CN(C)S(C)(=O)=O	6
CC(C)C#Cc1ccc2c(c1)O[C@H](CN(C)C(=O)Nc1ccccc1)[C@@H](C)CN([C@@H](C)CO)S2(=O)=O	-101
Cc1noc(C)c1NC(=O)N(C)C[C@@H]1Oc2cc(C#CCC(C)C)ccc2S(=O)(=O)N([C@H](C)CO)C[C@H]1C	1
SMILES	miR122 inh
O=c1c2ccccc2nc(/C=C/c2ccc([N+](=O)[O-])o2)n1CCCO	80*
CC(C)CC#Cc1ccc2c(c1)O[C@@H](CN(C)C(=O)NC1CCCC1)[C@@H](C)CN([C@H](C)CO)S2(=O)=O	-7
CC(=O)c1cccc(S(=O)(=O)NCC2CCCCC2)c1	51*
C[C@@H]1CN([C@@H](C)CO)S(=O)(=O)c2ccc(C3=CCCCC3)cc2O[C@@H]1CN(C)C(=O)Cc1ccncc1	48*
C[C@@H]1CN([C@H](C)CO)C(=O)c2cc(C#CC3(O)CCCC3)cnc2O[C@@H]1CN(C)C(=O)CN(C)C	6
COCC(=O)N(C)C[C@H]1Oc2cc(-c3cncnc3)ccc2S(=O)(=O)N([C@@H](C)CO)C[C@@H]1C	-3
CC(C)CC#Cc1cnc2c(c1)C(=O)N([C@@H](C)CO)C[C@@H](C)[C@H](CN(C)C(=O)CC1CC1)O2	8
C[C@@H]1CN([C@H](C)CO)S(=O)(=O)c2ccc(C3=CCCCC3)cc2O[C@@H]1CN(C)C(=O)CC1CC1	-1
COc1ccc(NC(C)=O)cc1S(=O)(=O)Nc1ccc(S(=O)(=O)N2CCCCC2)cc1	-126
CCCNC(=O)C[C@@H]1CC[C@H]2[C@H](COc3ccc(NC(=O)Cc4cccs4)cc3C(=O)N2C)O1	-207
C[C@H](CO)N1C[C@H](C)[C@@H](CN(C)S(=O)(=O)c2ccccc2F)Oc2cc(C#Cc3ccccc3)ccc2S1(=O)=O	-34
CC(=O)Nc1ccc(-c2cc(-c3ccc(NC(C)=O)cc3)nc(-c3ccc(NC(C)=O)cc3)n2)cc1	32*
COc1cccc(C#Cc2ccc3c(c2)O[C@H](CN(C)C(=O)CN2CCOCC2)[C@H](C)CN([C@@H](C)CO)S3(=O)=O)c1	-28
CO[C@H]1CN(C)C(=O)c2cc(NS(=O)(=O)CC(F)(F)F)ccc2OC[C@H](C)N(C)C[C@H]1C	-2
C[C@@H]1CN([C@H](C)CO)C(=O)c2cc(-c3cccc(C(=O)N(C)C)c3)cnc2O[C@@H]1CN(C)CC1CC1	1
COc1ccccc1S(=O)(=O)N(C)C[C@@H]1Oc2cc(/C=C/c3ccccc3)ccc2S(=O)(=O)N([C@@H](C)CO)C[C@H]1C	-2
Cc1cc(C(=O)Nc2ccc3c(c2)C(=O)N(C)[C@H]2CC[C@H](CC(=O)N[C@@H](C)c4ccccc4)O[C@H]2CO3)no1	50*
COc1ccc(-c2ccc(C#N)c(OC(=O)c3c(Cl)cccc3Cl)n2)cc1	32*
C[C@H]1CN([C@@H](C)CO)C(=O)c2cc(C#CCc3ccccc3)cnc2O[C@H]1CN(C)Cc1cccc(C(=O)O)c1	1
CCCNC(=O)N(C)C[C@@H]1Oc2ncc(C#C[C@@H](C)O)cc2C(=O)N([C@@H](C)CO)C[C@@H]1C	9
CCC(=O)N(C)C[C@H]1Oc2cc(C#C[C@H](C)O)ccc2S(=O)(=O)N([C@H](C)CO)C[C@H]1C	2
NC(Cc1ccc(C(F)(F)F)cc1)c1csc(Nc2nncc3ccccc23)n1 (stereo not drawn)	34*
C[C@H]1CN([C@@H](C)CO)S(=O)(=O)c2ccc(C#CC3CC3)cc2O[C@H]1CN(C)C(=O)C1CC1	-14
CCCNC(=O)N(C)C[C@H]1Oc2ncc(/C=C/c3ccccc3)cc2C(=O)N([C@@H](C)CO)C[C@@H]1C	0
COCC#Cc1ccc2c(c1)O[C@@H](CN(C)Cc1cncnc1)[C@H](C)CN([C@H](C)CO)S2(=O)=O	-6
SMILES	miR122 inh
COc1ccc(-c2oc3ncn(CCN4CCOCC4)c(=N)c3c2-c2ccc(OC)cc2)cc1	42*
CN(C)CCCNC(=O)C[C@@H]1CC[C@H]2[C@H](COc3ccc(NC(=O)c4cccc(F)c4)cc3C(=O)N2C)O1	42*
C[C@H]1CN([C@@H](C)CO)C(=O)c2cc(-c3cccnc3)cnc2O[C@H]1CN(C)S(C)(=O)=O	0
CCC(=O)N1[C@H](CN(C(C)C)S(C)(=O)=O)[C@@H](c2ccccc2)[C@@H]1CO	92*
CO[C@@H]1CN(C)C(=O)c2ccc(NC(=O)NC(C)C)cc2OC[C@H](C)NC[C@@H]1C	-57
C[C@@H]1CN([C@H](C)CO)C(=O)Cc2cc(NC(=O)Nc3cccc4ccccc34)ccc2O[C@@H]1CN(C)C(=O)NC1CCCCC1	-121
C[C@@H]1CN([C@@H](C)CO)C(=O)c2cc(C#CC3(O)CCCC3)cnc2O[C@H]1CN(C)Cc1ccncc1	-5
COc1cccc(C#Cc2ccc3c(c2)O[C@H](CN(C)C(=O)c2ccccn2)[C@H](C)CN([C@H](C)CO)S3(=O)=O)c1	6
